The target of experiment [1] is T1, Ephrin type-A receptor 3 (Homo sapiens) (UniProt P29320).
T1 sequence (whole entry): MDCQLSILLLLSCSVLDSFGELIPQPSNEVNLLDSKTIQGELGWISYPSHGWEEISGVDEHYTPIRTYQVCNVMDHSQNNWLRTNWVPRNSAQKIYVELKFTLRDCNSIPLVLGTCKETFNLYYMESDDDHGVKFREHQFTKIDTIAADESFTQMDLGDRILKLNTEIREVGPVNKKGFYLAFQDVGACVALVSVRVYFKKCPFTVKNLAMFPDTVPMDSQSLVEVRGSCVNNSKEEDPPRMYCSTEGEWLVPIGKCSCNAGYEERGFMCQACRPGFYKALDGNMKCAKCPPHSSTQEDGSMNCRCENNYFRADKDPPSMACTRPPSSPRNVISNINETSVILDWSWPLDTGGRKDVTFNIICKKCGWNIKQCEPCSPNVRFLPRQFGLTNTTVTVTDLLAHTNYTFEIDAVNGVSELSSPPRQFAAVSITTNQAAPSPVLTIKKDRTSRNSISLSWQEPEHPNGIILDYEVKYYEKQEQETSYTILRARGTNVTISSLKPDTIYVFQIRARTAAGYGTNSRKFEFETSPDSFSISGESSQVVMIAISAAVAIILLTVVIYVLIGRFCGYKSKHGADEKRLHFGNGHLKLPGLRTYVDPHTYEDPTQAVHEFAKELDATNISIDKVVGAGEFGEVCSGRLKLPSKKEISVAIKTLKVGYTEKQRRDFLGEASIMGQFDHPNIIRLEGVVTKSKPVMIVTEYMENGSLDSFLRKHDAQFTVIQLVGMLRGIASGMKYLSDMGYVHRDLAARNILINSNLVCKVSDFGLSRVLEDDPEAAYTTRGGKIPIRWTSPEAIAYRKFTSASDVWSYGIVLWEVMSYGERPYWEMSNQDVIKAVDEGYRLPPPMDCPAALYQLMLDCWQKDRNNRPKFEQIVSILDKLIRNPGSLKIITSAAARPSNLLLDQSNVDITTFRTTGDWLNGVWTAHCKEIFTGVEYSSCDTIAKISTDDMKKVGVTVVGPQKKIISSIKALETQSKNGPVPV
The note with it: at 10 µM.

The target of experiment [2] is Ephrin type-A receptor 4 (Homo sapiens) (UniProt P54764). The note with it: at 1 µM.
For experiment [3] the target is unchanged. The settings on record: at 10 µM.
The target of experiment [4] is Ephrin type-A receptor 5 (Homo sapiens) (UniProt P54756). The note with it: at 1 µM.
The target is the same in experiment [5]. The note with it: at 10 µM.
The target in experiment [6] is Ephrin type-A receptor 7 (Homo sapiens) (UniProt Q15375). The settings on record: at 1 µM.
Experiment [7] has the same target. The note with it: at 10 µM.
The target in experiment [8] is T2, Ephrin type-A receptor 8 (Homo sapiens) (UniProt P29322).
T2 sequence (whole entry): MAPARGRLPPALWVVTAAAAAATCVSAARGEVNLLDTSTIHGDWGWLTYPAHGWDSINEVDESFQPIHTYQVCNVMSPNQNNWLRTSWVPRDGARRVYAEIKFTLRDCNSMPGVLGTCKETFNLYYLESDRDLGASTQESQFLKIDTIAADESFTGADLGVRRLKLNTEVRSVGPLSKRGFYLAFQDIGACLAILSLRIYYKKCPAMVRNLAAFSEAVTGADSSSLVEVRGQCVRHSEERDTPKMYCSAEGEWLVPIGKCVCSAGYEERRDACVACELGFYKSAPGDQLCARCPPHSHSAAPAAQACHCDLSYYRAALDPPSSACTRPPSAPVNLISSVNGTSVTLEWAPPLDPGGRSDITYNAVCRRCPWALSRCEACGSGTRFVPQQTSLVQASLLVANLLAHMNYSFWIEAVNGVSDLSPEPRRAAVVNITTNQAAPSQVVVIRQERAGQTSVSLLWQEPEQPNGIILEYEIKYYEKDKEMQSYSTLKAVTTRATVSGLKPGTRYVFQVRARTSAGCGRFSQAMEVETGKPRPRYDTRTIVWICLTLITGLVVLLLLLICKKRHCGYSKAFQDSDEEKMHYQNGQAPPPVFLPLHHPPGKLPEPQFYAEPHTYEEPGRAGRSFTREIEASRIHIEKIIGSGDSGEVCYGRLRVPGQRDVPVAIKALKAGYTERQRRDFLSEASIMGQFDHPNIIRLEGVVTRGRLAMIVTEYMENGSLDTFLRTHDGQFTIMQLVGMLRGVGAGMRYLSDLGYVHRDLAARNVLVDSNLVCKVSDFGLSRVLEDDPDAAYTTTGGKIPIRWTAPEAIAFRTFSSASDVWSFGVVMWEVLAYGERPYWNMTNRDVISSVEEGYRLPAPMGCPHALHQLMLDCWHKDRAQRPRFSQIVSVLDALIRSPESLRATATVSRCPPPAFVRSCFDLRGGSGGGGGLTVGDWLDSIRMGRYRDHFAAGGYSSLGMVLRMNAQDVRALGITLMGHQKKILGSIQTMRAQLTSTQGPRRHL
The note with it: at 1 µM.

The target in experiment [9] is T2, Ephrin type-A receptor 8 (Homo sapiens). The settings on record: at 10 µM.

Sequence of Ephrin type-A receptor 5 (Homo sapiens) (P54756 whole entry): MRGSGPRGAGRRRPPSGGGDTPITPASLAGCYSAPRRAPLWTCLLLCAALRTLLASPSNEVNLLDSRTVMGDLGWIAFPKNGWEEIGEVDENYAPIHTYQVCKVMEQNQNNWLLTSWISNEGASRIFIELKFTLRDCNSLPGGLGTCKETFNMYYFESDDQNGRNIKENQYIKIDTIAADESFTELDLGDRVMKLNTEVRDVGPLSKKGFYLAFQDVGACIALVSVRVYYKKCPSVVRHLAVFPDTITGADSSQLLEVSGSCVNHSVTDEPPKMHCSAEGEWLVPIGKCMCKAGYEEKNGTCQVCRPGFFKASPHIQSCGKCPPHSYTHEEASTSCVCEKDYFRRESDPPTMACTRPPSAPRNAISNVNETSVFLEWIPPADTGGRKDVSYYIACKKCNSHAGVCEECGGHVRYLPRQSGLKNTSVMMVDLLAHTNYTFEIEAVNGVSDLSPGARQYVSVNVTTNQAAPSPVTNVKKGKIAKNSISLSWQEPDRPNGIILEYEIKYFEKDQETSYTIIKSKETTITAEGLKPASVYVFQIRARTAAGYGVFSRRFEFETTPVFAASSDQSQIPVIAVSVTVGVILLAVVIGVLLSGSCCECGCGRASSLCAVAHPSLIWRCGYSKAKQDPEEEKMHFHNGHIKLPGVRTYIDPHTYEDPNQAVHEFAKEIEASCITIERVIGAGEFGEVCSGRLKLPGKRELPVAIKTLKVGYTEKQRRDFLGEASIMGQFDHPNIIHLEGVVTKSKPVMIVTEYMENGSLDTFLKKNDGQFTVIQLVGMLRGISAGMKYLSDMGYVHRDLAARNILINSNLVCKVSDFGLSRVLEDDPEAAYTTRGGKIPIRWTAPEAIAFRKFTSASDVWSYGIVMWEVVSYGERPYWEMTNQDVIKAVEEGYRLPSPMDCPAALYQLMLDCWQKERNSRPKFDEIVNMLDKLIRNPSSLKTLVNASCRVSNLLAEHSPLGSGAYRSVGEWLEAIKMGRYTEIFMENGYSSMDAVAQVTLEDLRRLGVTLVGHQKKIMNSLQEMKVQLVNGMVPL
Sequence of Ephrin type-A receptor 4 (Homo sapiens) (P54764 whole entry): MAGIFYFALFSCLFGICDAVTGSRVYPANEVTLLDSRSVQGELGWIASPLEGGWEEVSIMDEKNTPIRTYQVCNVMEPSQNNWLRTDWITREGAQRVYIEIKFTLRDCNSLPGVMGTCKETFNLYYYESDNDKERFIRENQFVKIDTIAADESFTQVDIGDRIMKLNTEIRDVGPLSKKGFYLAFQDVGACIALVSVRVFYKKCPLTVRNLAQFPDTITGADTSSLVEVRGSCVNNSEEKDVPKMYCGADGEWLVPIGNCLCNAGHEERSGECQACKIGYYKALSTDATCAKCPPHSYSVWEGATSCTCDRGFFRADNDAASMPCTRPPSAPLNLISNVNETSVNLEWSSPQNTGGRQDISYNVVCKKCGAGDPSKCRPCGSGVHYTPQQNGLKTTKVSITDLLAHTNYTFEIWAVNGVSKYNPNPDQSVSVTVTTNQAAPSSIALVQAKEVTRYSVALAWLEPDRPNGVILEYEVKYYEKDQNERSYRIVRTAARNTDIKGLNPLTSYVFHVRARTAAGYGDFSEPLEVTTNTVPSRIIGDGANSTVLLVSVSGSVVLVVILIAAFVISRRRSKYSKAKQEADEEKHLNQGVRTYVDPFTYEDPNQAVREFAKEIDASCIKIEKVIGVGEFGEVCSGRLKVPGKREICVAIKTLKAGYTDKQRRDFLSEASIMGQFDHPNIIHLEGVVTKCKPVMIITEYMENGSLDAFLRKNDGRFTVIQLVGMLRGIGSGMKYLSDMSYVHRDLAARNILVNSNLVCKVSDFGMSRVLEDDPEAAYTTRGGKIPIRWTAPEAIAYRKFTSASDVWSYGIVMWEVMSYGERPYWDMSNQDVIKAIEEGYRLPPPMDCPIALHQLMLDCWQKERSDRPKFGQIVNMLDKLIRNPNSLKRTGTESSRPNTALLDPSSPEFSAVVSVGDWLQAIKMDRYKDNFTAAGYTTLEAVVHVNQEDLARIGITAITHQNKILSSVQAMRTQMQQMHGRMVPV
Sequence of Ephrin type-A receptor 7 (Homo sapiens) (Q15375 28-998 limits assumed): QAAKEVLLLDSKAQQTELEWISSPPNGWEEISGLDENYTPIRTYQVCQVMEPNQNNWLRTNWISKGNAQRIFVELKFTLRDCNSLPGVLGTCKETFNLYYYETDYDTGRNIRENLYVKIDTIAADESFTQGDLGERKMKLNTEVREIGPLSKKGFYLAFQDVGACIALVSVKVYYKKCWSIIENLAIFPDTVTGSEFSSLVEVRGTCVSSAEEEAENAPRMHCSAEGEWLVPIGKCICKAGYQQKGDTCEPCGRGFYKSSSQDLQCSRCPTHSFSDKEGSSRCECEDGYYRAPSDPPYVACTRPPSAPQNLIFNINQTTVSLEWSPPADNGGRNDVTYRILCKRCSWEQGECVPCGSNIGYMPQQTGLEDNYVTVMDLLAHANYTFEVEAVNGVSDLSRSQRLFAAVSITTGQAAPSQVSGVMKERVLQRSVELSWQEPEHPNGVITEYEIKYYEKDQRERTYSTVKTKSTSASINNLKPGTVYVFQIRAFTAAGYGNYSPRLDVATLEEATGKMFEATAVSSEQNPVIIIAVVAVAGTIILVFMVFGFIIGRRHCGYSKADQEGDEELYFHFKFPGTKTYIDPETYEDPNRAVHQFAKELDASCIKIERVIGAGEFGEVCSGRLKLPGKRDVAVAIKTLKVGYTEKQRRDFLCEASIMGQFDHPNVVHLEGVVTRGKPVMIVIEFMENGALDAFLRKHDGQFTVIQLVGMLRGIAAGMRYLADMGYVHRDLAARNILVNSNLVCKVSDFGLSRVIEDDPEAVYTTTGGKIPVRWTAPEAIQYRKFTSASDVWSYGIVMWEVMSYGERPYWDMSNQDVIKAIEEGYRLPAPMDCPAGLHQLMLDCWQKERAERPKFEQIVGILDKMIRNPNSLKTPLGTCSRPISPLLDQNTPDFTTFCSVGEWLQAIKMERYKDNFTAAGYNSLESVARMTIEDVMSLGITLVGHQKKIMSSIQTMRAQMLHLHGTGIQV

By residual activity is commonly meant the signal under treatment as a percentage of the control signal. With `c1ccc2c(-c3ccncc3)c[nH]c2c1`, the residual activity amounted to 92% in [1]; 109% in [2]; 98% in experiment [3]; 102% in experiment [4]; 111% in experiment [5]; 99% in experiment [6]. Also, the figures for the residual activity in experiment [7], in [8] and in [9] were 84%, 96% and 92%, respectively.

For the origin of these results see ChEMBL document CHEMBL2218924, “A broad activity screen in support of a chemogenomic map for kinase signalling research and drug discovery” (Biochem J, 2013).
